The source made the active and inactive calls.
Assays:
[1] = system: PRMT1 (protein arginine N-methyltransferase 1); assay: PRMT1 binders on small-molecule microarrays, primary screen, biochemical, small-molecule microarray, 635 nm fluorescence (AID 1088); conditions: small-molecule microarray binding, higher = more signal;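 further: binding of Prmt1 protein to compounds spotted on small-molecule microarray slides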
[2] = yeast growth modulation, basal conditions, primary screen, YJM789 clinical isolate, OD600, 24 h (AID 1089);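 further: growth of clinical yeast isolate S. cerevisiae YJM 789 seeded 1000 cells per well; test concentration not given here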; conditions: S. cerevisiae YJM789 growth, higher = more signal, called active from +8 up or from −8 down
[3] = fission yeast growth modulation, primary screen, strain 972, OD600, 24 h, no modulator (AID 1090);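 further: basal condition with compound alone and no growth modifier present; test concentration not given here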; conditions: S. pombe 972 growth, higher = more signal, called active from +8 up or from −8 down
[4] = S. cerevisiae growth modulation with rapamycin, primary screen, strain BY4716, OD600, 96 h (AID 1091); conditions: higher = more signal, called active from +8 up or from −8 down; further: test concentration not given here
[5] = biological target: Torsin-1A-interacting protein 2 (Homo sapiens) (UniProt Q8NFQ8); assay: LULL1 binders on small-molecule microarray, primary screen, cell lysate, human LULL1 lysate, 635/667 nm fluorescence (AID 1092); conditions: hLULL1 lysate binding, 635 nm fluorescence, higher = more signal;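 further: probe is lysate of COS7 cells overexpressing human LULL1; score merges per-feature 667 nm fluorescence with signal-to-noise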
[6] = E. coli growth modulation, two-sided OD650, primary screen, E. coli filamentation project, strain DRC41, 24 h (AID 1093); conditions: OD650, 24 h, higher = more signal, called active from +8 up or from −8 down;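 further: MC1000 strain lacking acrAB efflux and sulA so SOS filamentation is blocked; test concentration not given here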
[7] = small-molecule microarray binders of probe aLefty2, primary screen, biochemical, biotinylated probe, 635/667 nm fluorescence (AID 1094); conditions: higher = more signal;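 further: score merges spot fluorescence near 667 nm with spot signal-to-noise ratio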
[8] = system: Noggin (protein binding on small-molecule microarray); assay: Noggin binders on small-molecule microarray, primary screen, biochemical, 635/667 nm fluorescence (AID 1095); conditions: 635 nm fluorescence, higher = more signal;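 further: score merges 667 nm feature fluorescence with signal to noise over triplicate slides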
[9] = biological target: Neurogenic locus notch homolog protein 3 (Homo sapiens) (UniProt Q9UM47); assay: NOTCH3 binders on small-molecule microarray, primary screen, biochemical, 635/667 nm fluorescence (AID 1096); conditions: NOTCH3 binding, 635 nm fluorescence, higher = more signal
[10] = small-molecule microarray binders of probe aEGFR, primary screen, biochemical, biotinylated probe, 635/667 nm fluorescence (AID 1097); conditions: higher = more signal;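 further: probe is a biotinylated anti-EGFR antibody binding compounds printed on slides; score combines fluorescence near 667 nm and signal to noise of each spot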
[11] = system: Plasmodium falciparum Sir2 (PF13_0152, Sir2A); assay: pfSir2 binders on small-molecule microarrays, primary screen, biochemical, small-molecule microarray, 635 nm fluorescence (AID 1098); conditions: small-molecule microarray binding, fluorescence 635 nm; higher = more signal;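 further: score merges spot fluorescence intensity with its signal-to-noise ratio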
[12] = small-molecule microarray binders of probe aDKK1, primary screen, biochemical, biotinylated probe, 635/667 nm fluorescence (AID 1099); conditions: higher = more signal;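 further: score merges 667nm spot fluorescence with signal to noise across triplicate slides; reference of the scale not given here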
[13] = small-molecule microarray binders of probe aCHRDL2, primary screen, biochemical, biotinylated probe, 635/667 nm fluorescence (AID 1100); conditions: higher = more signal
[14] = splicing luciferase reporter signal modulators, primary screen, spliceosome inhibition project, cell-based, HEK293, splice +/- reporter (AID 1101); conditions: luminescence, 24 h, higher = more signal, called active from +8 up or from −8 down;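 further: HEK293 cells carrying a splicing-competent luciferase reporter gene; test concentration not given here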
[15] = biological target: Fibroblast growth factor 10 (Homo sapiens) (UniProt O15520); assay: FGF10 binders on small-molecule microarrays, primary screen, biochemical, small-molecule microarray, 635 nm fluorescence (AID 1102); conditions: FGF10 binding, fluorescence 635 nm, higher = more signal
[16] = system: glycogen synthase kinase-3 (GSK3A per assay name; protocol says GSK3B); assay: GSK3 binders on small-molecule microarrays, primary screen, biochemical, small-molecule microarray, 635 nm fluorescence, GSK3A (AID 1103); conditions: small-molecule microarray binding, fluorescence 635 nm; higher = more signal; further: the record names both GSK3A and GSK3B
[17] = biological target: Epidermal growth factor receptor (Homo sapiens) (UniProt P00533); assay: EGFR binders on small-molecule microarrays, primary screen, biochemical, small-molecule microarray, 635 nm fluorescence (AID 1104); conditions: EGFR binding, higher = more signal;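 further: score merges 667 nm emission intensity with spot signal to noise over triplicate slides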
[18] = biological target: Follistatin-related protein 3 (Homo sapiens) (UniProt O95633); assay: FSTL3 binders on small-molecule microarrays, primary screen, biochemical, small-molecule microarray, 635 nm fluorescence (AID 1105); conditions: FSTL3 binding, higher = more signal;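 further: score merges emission near 667 nm and signal to noise per printed spot across three slides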
[19] = biological target: Dickkopf-related protein 1 (Homo sapiens) (UniProt O94907); assay: DKK1 binders on small-molecule microarrays, primary screen, biochemical, small-molecule microarray, 635 nm fluorescence scan (AID 1106); conditions: DKK1 binding, higher = more signal;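 further: score merges emission near 667 nm with signal to noise over three replicate slides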
[20] = system: Inhibin beta A chain (activin A); assay: INHBA (activin A) binders on microarrays, primary screen, biochemical, small-molecule microarray, 635 nm fluorescence scan (AID 1107); conditions: small-molecule microarray binding, higher = more signal;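 further: mouse activin A protein probed at 4.33 µg/mL on printed slides; score merges bound-protein fluorescence near 667 nm with spot signal-to-noise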

Sequence of Follistatin-related protein 3 (Homo sapiens) (O95633 whole entry, looked up): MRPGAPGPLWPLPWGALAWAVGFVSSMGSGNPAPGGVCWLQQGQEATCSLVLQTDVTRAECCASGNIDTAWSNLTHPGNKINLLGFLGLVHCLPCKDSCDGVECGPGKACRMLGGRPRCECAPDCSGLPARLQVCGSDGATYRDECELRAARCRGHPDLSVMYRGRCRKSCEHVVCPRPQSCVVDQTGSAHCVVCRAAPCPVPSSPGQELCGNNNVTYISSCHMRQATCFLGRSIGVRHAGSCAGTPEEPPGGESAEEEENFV
Sequence of Epidermal growth factor receptor (Homo sapiens) (P00533 whole entry, looked up): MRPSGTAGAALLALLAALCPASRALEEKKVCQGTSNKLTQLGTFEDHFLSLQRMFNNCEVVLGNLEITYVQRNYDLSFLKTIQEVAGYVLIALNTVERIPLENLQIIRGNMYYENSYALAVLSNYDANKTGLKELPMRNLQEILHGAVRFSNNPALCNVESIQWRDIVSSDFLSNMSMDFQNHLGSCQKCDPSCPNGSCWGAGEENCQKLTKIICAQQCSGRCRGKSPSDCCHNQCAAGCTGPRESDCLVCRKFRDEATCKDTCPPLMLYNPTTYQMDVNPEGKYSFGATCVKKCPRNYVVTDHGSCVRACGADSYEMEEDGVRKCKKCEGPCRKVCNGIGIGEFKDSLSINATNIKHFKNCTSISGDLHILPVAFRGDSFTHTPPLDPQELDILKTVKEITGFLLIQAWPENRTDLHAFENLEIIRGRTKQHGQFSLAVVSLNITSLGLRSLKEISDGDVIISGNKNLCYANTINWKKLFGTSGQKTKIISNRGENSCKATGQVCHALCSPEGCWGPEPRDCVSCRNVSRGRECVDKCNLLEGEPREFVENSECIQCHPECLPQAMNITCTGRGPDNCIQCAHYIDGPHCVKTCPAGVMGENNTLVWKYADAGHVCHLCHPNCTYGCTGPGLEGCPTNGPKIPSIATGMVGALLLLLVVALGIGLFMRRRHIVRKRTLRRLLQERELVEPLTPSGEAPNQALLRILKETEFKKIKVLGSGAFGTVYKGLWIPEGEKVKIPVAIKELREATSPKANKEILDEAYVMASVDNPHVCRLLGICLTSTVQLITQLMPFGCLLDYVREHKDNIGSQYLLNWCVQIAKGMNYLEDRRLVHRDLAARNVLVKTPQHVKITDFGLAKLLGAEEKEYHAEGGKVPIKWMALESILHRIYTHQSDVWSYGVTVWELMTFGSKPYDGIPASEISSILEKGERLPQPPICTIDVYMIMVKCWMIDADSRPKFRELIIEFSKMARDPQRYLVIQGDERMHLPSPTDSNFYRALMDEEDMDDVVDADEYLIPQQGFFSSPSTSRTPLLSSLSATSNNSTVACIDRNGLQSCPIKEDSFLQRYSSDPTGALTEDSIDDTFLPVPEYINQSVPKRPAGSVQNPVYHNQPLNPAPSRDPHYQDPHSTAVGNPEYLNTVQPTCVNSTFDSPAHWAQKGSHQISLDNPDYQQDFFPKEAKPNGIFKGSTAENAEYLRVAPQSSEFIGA
Sequence of Torsin-1A-interacting protein 2 (Homo sapiens) (Q8NFQ8 whole entry, looked up): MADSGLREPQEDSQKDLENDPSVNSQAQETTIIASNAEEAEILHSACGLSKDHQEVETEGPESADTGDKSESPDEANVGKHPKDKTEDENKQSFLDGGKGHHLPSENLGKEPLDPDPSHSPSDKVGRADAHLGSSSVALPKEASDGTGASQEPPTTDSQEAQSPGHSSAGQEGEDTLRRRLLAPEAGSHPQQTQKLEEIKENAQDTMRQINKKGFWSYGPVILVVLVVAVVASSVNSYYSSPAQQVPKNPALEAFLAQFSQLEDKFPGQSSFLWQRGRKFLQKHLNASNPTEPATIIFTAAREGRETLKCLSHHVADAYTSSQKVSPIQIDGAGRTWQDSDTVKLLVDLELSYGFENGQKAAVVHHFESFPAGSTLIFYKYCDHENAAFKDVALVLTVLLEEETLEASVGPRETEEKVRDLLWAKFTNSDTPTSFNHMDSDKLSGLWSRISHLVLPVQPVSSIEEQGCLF
Sequence of Fibroblast growth factor 10 (Homo sapiens) (O15520 whole entry, looked up): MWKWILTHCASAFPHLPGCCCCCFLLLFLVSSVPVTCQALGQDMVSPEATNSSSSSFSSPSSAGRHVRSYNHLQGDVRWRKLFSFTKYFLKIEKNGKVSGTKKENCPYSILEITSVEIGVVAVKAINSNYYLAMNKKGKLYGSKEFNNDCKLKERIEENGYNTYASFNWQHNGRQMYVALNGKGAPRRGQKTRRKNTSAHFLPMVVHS
Sequence of Neurogenic locus notch homolog protein 3 (Homo sapiens) (Q9UM47 whole entry, looked up): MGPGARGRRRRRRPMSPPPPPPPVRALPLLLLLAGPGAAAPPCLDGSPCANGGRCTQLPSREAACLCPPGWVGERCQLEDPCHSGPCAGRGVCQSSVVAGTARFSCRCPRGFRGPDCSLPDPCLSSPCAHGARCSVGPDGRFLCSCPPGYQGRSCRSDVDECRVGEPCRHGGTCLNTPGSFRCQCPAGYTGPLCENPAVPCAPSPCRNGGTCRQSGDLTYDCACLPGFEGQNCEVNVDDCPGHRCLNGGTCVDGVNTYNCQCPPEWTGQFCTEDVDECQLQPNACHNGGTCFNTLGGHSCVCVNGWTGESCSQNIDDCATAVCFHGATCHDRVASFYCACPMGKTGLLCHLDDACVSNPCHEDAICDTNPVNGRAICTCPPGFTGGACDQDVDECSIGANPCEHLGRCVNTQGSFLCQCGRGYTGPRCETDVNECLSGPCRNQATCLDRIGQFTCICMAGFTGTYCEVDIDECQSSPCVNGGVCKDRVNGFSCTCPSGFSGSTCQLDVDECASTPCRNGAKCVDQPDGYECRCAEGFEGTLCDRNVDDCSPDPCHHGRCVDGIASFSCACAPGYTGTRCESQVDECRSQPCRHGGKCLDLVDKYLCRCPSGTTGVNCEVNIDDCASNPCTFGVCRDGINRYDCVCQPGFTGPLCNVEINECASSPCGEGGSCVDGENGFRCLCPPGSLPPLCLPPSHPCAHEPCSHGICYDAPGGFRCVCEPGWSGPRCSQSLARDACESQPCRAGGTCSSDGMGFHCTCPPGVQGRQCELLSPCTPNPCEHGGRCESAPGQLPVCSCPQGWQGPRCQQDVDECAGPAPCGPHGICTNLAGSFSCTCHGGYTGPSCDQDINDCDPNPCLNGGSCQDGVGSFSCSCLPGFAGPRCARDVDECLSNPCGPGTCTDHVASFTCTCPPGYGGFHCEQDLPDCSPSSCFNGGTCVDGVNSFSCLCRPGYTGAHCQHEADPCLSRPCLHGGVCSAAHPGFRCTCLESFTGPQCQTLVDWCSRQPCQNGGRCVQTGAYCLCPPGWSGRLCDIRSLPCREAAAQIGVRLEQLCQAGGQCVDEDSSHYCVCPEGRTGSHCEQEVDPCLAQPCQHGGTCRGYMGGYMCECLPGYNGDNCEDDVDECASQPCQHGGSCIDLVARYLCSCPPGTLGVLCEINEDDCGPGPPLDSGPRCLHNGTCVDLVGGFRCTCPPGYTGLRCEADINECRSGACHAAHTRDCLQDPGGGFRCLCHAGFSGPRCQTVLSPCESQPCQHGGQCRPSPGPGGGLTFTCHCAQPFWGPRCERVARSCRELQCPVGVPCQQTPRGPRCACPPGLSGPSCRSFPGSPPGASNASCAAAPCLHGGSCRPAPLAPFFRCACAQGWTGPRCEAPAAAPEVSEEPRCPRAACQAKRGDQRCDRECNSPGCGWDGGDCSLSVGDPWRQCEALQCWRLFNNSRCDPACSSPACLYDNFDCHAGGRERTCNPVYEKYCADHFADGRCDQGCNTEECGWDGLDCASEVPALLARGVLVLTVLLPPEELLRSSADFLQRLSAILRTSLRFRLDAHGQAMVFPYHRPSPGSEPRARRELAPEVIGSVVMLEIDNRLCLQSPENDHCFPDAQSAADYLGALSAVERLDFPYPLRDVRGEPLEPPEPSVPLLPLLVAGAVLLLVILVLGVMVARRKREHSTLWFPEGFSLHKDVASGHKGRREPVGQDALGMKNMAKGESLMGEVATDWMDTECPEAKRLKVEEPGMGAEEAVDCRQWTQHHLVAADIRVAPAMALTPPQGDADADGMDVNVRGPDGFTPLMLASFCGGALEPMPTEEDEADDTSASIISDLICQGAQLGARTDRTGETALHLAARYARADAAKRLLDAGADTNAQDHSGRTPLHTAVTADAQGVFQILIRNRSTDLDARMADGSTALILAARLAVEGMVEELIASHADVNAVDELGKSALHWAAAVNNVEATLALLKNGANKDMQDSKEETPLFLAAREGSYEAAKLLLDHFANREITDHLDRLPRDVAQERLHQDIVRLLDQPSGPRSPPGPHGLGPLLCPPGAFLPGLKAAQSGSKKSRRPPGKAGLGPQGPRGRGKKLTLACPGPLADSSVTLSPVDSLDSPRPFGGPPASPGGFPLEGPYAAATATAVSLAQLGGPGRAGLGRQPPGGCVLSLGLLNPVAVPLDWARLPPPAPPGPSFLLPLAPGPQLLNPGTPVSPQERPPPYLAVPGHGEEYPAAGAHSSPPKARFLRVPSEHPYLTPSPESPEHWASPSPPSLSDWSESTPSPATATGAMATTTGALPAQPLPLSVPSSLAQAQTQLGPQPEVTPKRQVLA
Sequence of Dickkopf-related protein 1 (Homo sapiens) (O94907 whole entry, looked up): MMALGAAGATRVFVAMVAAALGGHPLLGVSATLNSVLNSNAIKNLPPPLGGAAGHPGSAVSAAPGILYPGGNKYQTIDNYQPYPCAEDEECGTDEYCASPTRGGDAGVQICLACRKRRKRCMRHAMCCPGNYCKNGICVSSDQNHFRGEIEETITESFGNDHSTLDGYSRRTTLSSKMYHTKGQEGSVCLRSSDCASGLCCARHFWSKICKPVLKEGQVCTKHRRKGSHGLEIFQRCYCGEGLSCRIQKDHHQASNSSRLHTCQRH

Row | Structure (SMILES) | composite z-score [1] | z-score [2] | z-score [3] | z-score [4] | composite z-score [5] | z-score [6] | composite z-score [7] | composite z-score [8] | composite z-score [9] | composite z-score [10] | composite z-score [11] | composite z-score [12] | composite z-score [13] | z-score [14] | composite z-score [15] | composite z-score [16] | composite z-score [17] | composite z-score [18] | composite z-score [19] | composite z-score [20]
1 | C[C@@]12COC[C@]13C=C(Br)[C@H](C2)[C@@]1(CO1)C3=O | -1.78 | -0.0556 (inactive) | -2.25 (inactive) | -0.0407 (inactive) | -2.15 | -0.768 (inactive) | -0.207 | -0.508 | -0.233 | -0.178 | -0.363 | -0.101 | 0.262 | -0.374 (inactive) | -0.732 | -1.02 | -0.886 | -0.449 | -0.614 | 0.701
2 | CCc1cccc(NC(=O)O[C@H]2[C@H](OC(=O)Nc3ccccc3)[C@H](OC(=O)Nc3ccccc3)[C@@H](OC)O[C@@H]2CO)c1 | 1.5 | 1.22 (inactive) | 1.72 (inactive) | 8.61 (active) | 3.48 | -0.728 (inactive) | 0.0166 | 0.349 | 1.08 | -0.0968 | 1.41 | 0.22 | 0.55 | -0.376 (inactive) | 1.51 | 1.24 | -0.0045 | 0.833 | -0.186 | 0.444
3 | CCCNC(=O)[C@@]1(Sc2ccc(C)cc2)CC(=O)N(C(C)C)[C@@H]1c1ccc(CO)cc1I | 1.28 | -1.08 (inactive) | -0.877 (inactive) | 1.79 (inactive) | 2.73 | -0.157 (inactive) | 0.0444 | -0.719 | -1.2 | -0.252 | 0.0404 | 0.832 | 1.37 | -0.0862 (inactive) | -0.72 | -1.33 | -1.71 | -1.35 | -2.76 | 0.448
4 | C[C@]1(C(=O)NCC(F)(F)F)c2ccccc2C(=O)N(Cc2ccccc2)[C@H]1c1ccc(CO)cc1 | -0.604 | 0.724 (inactive) | 0.645 (inactive) | -0.0993 (inactive) | 1.57 | 0.855 (inactive) | -0.0478 | -1.45 | -1.21 | -0.162 | 0.905 | -0.0306 | 0.543 | 0.0226 (inactive) | -1.63 | -1.8 | -1.3 | -1.47 | -1.71 | -0.264
5 | COC(=O)[C@@]1(Cc2ccc(OC)cc2)[C@H]2c3cc(C(=O)N4CCCC4)n(Cc4cc(C)n(C)n4)c3C[C@H]2CN1C(=O)c1ccccc1 | 0.481 | -0.102 (inactive) | 1.31 (inactive) | 0.202 (inactive) | 3.85 | -0.265 (inactive) | 0.724 | -0.513 | 1.04 | 0.701 | 1.74 | 1.26 | 1.17 | 0.317 (inactive) | 1.32 | 0.666 | -0.158 | 0.0098 | -0.712 | 0.104
6 | C=CCC(OC(C)=O)[C@@H]1[C@@H](N(Cc2ccc(-c3ccccc3)cc2)C(=O)c2ccc(C)cc2)c2cc(OCCCO)ccc2N1C(=O)Cc1ccc2ccccc2c1 (stereo not given in full) | 0.543 | -2.04 (inactive) | -0.71 (inactive) | -0.633 (inactive) | 0.51 | 1.64 (inactive) | -0.0042 | -0.0965 | 0.187 | -0.126 | -0.334 | -0.199 | 0.0333 | -1.84 (inactive) | 0.107 | -0.197 | 0.251 | -0.274 | 0.258 | 0.567
7 | COCCOC(=O)N1C(=O)[C@@]2(c3cc(C#CCC(C(=O)OC)C(=O)OC)ccc31)[C@H](c1ccc(OCCO)cc1)N1[C@H](c3ccccc3)[C@H](c3ccccc3)OC(=O)[C@H]1[C@@H]2C(=O)Nc1nc2ccccc2s1 | 1.57 | 2.28 (inactive) | 2.31 (inactive) | 4.03 (inactive) | 0.828 | 2.5 (inactive) | -0.122 | 0.994 | 1.1 | -0.04 | 1.02 | 0.0317 | -0.108 | 0.907 (inactive) | 0.84 | 1.06 | 0.292 | 1.08 | 0.279 | 0.495
8 | COc1cc2c(cc1OC)CN(C(=O)[C@@H]1[C@H]3C(=O)O[C@H](c4ccccc4)[C@H](c4ccccc4)N3[C@H](c3ccc(O)cc3)[C@@]13C(=O)Nc1ccc(C#CCCO)cc13)CC2 | 1.34 | 1.09 (inactive) | 0.673 (inactive) | 1.81 (inactive) | 2.5 | -0.385 (inactive) | -0.0809 | 0.32 | 0.667 | -0.0424 | 0.552 | -0.0984 | 0.562 | -0.117 (inactive) | 1.19 | 0.422 | -0.0629 | 0.547 | 0.755 | 0.924
9 | COCCCNC(=O)[C@@]1(c2ccc([N+](=O)[O-])cc2)CC(=O)N(CC23CC4CC(CC(C4)C2)C3)[C@@H]1c1ccc(CO)cc1I | 1.3 | 1.01 (inactive) | 1.08 (inactive) | 4.92 (inactive) | 1.75 | -0.254 (inactive) | 0.0283 | 0.26 | 0.341 | -0.183 | 1.02 | 0.541 | 0.847 | 3.68 (inactive) | -0.0432 | -0.115 | -0.392 | -0.36 | -0.15 | 0.126
10 | CCN(CC)c1ccc(N2CC=CC34O[C@@H]5C=CCCOC(=O)C5[C@H]3C(=O)N(CCO)[C@@H]4C2=O)cc1 (stereo not given in full) | -1.15 | -0.562 (inactive) | -1.07 (inactive) | -0.315 (inactive) | -0.66 | 0.701 (inactive) | -0.235 | -1.42 | -0.477 | -0.201 | -0.0437 | -0.289 | 0.269 | -0.688 (inactive) | -0.504 | -0.908 | -0.869 | -1.45 | -0.351 | -0.589

— PubChem BioAssay
